Compounds without any hit were thinned out: in the full panel of roughly 79,000, 15% have a hit. Unmarked numbers belong to inactive results. The source made the active and inactive calls. Rule as the data show it: active = growth inhibition above about 70%; inactive = the rest.

This assay in a line: NCI Yeast Anticancer Drug Screen. Data for the mec2-1 strain (AID 157). As to conditions: S. cerevisiae mec2-1 strain, at 50.0 µM, stronger effect = higher value. In outline:
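Test agents were screened against the mec2-1 yeast strain, with defined DNA repair or cell cycle alteration. Growth was scored as inhibition against vehicle-only controls.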
As for `COC(=O)[C@H]1O[C@H]1c1ccncc1`, the growth inhibition is 1.65%.
The value for `O=[N+]([O-])c1ccc(NSc2ccccc2)cc1` was 92.5% (active).
The result for `OCCOCCO[P+]1(OCCOCCO)n2c3ccc2C(c2ccccc2)=C2C=CC(=N2)C(c2ccccc2)=c2ccc(n21)=C(c1ccccc1)C1=NC(=C3c2ccccc2)C=C1` reads 92.2% (active).
The result for `NCCSC1(O)C(=O)c2ccccc2-c2ccccc21` (stereo not given) reads 98.2% (active).
As to `C/C=C(\C)C(=O)O[C@@H]1CC(C)(C)CC2C3=CCC4[C@]56CC[C@](O)(OC5)C(C)(C)C6CC[C@@]4(C)C3(C)CC[C@]21C(=O)O` (stereo not given in full), the growth inhibition was 84.7% (active).
The result for `CSC(=S)NN=C1CCCCC1` reads 88.5% (active); that for `O=C1c2ccccc2C(O)(C#Cc2ccccc2)c2cnccc21` (stereo not given), 98.5% (active); that for `CCCCCC(CCCCC)C(=O)O`, 70.2% (active).
Take `CC(C)(N=Nc1ccc([N+](=O)[O-])cc1)[N+](=O)[O-]`: the growth inhibition is 53.6%.
The value for `CCCCCCCCCCCCCC(=O)N1CCOCC1` was 99.7% (active); that for `CCOc1ccccc1-c1nc2c(s1)C(=O)c1ccccc1C2=O` was 91.4% (active).
On to `c1ccc2c(c1)C[n+]1ccc3ccccc3c1-c1c3ccccc3cc[n+]1C2`, for which the growth inhibition was 13.4%.
For `Nc1cc2c(c[n+](CCCCCCCCCC[n+]3cc4c5ccccc5c(N)cc4c4ccccc43)c3ccccc23)c2ccccc12`, the growth inhibition is 91.8% (active).
For `Cc1ccc(N=C(N)NN=C(c2ccc(Cl)cc2)c2ccc(Cl)cc2)cc1`, the growth inhibition is 98.5% (active).
The value for `O/N=C(/C[n+]1csc2ccccc21)c1ccccc1` was 79.5% (active).
The value for `COc1ccc(C2Oc3c(cccc3OC)C=C2[N+](=O)[O-])cc1` (stereo not given) was 40.1%; that for `O=C(O)c1c2c(cc3c1CC1(Cc4cc5c(cc4C1=O)CCC5)C3)CCC2` (stereo not given) was 87.5% (active); that for `CSc1ncnc2ncn(C3OC(CO)C(O)C3O)c12` (stereo not given) was 3.55%.
The value for `CC1SC(=S)N(c2ccc(Cl)cc2)C1=O` (stereo not given) was 80.7% (active); that for `CCOC(=O)C(C(C)=O)C1=C(Cl)C(=O)c2ccccc2C1=O` (stereo not given) was 99.5% (active); that for `CC(C)(C)c1cc(C(O)(C(F)(F)F)C(F)(F)F)c(S)c(C(O)(C(F)(F)F)C(F)(F)F)c1` was 99.3% (active).
For `O=[N+]([O-])C1C(c2ccccc2)CC=CC1N1CCCC1` (stereo not given), the growth inhibition is 98% (active).
The value for `COc1ccc2nc3cc(Cl)ccc3c(NCCNc3c4ccc(Cl)cc4nc4ccc(OC)cc34)c2c1` was 92.8% (active).
The value for `CCN(CC)CCNc1nc(N)c2nc(-c3ccccc3)c(-c3ccccc3)nc2n1` was 15.5%.
Turning to `CC(=O)OCC(=O)[C@@]1(O)CC[C@H]2[C@@H]3CCC4=CC(=O)C=C[C@]4(C)[C@@]3(F)[C@@H](O)C[C@@]21C`, the growth inhibition was -2.8%.
The value for `O=Cc1cc(S(=O)(=O)c2ccc(O)c(C=O)c2)ccc1O` was 98.7% (active); that for `OCc1cccc2c1Oc1ccccc1S2` was -25.4%.
For the molecule `O=C(CCN1CCCC1)c1ccc(Oc2ccc(F)cc2)cc1`, the growth inhibition was 11.7%.
The value for `Cc1ccccc1N1CCN(c2c3c(nc4ccccc24)CCCCC3)CC1` was 97% (active); that for `CNC(Cc1ccccc1)c1ccc(OC)c2ccccc12` (stereo not given) was 10.2%; that for `CCCCN(CCCC)Cc1ccc(NC(C(=O)c2ccccc2)c2ccccc2)cc1` (stereo not given) was 82.2% (active).
The result for `CCS(=O)(=O)/C=C(\C#Cc1ccccc1)c1ccccc1` reads 82.4% (active); that for `CN(C)c1c([N+](=O)[O-])cc(N2C(=O)C=CC2=O)cc1[N+](=O)[O-]`, 93.2% (active).
The result for `CNC(=N)c1ccc(NC(=N)c2ccc(NC(=O)c3ccc(C(=O)Nc4ccc(C(=N)Nc5ccc(C(=N)NC)cc5)cc4)cc3)cc2)cc1` reads 51%; that for `O=[N+]([O-])c1ccc(-c2nc3ccc(F)cc3[nH]2)o1`, 99.8% (active).
Regarding `CCCCCCC(=O)CC(SCCN)c1ccccc1Cl` (stereo not given), the growth inhibition was 99.4% (active).
As for `O=C(CC(c1ccccc1Cl)C(C(=O)O)c1ccccc1)c1ccccc1` (stereo not given), the growth inhibition is 71.7% (active).
The result for `CC([N+](=O)[O-])C1(O)C(=O)c2cccc3cccc1c23` (stereo not given) reads 58.5%; that for `CC(=O)N(C1=C(Cl)C(=O)c2ccccc2C1=O)c1ccc(Cl)cc1`, 95.3% (active).
The result for `CCOC(=N)CCCSSc1ccc(N=[N+]=[N-])cc1` reads 99.2% (active).
